Where “and” joins values, the source holds several entries; their conditions need not be identical. Identical values can stand only once. Records with an inconclusive call do not appear. Some compounds were tested as several samples or in several runs, with calls that do not always agree. Unmarked numbers belong to inactive results. Calls of active or inactive are those of the source. Calls follow the shape of the dose curve; as a rule, active = well fitted inhibition curve with a large enough effect; inconclusive = small, poorly fitted or top-dose-only effect; inactive = flat fitted curve, though single readings scatter.

In one test the test system is CRL-7250. Description: Cytotoxic Profiling of Annotated Libraries Using Quantitative High-Throughput Screening (AID 1296008). The settings on record: Five cell lines viability, CellTiter-Glo ATP luminescence, 48-72 h; max response: stronger effect = lower value. An outline of the steps:
(§1)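 Cytotoxicity was measured as CellTiter-Glo ATP luminescence, read after 10 min at room temperature. Compound treatment of the cells lasted 48 or 72 hr at 37 degrees Celsius in a qHTS format.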
(Cellular ATP, detected with luciferase, serves as a proxy for viable cell number.)

A further test has as its system HEK293. The description is as above. The settings on record: Five cell lines viability, CellTiter-Glo ATP luminescence, 48-72 h; max response: stronger effect = lower value. An outline of the steps:
as §1

For test [1], the system named is HaCat. The test is described as above. Conditions: Five cell lines viability, CellTiter-Glo ATP luminescence, 48-72 h; max response: stronger effect = lower value. An outline of the steps: as §1
For another test, the system named is KB-3-1. Described as above. Conditions: Five cell lines viability, CellTiter-Glo ATP luminescence, 48-72 h; max response: stronger effect = lower value. An outline of the steps: as §1
The test system of test [2] is NIH3T3. Described as above. Conditions: Five cell lines viability, CellTiter-Glo ATP luminescence, 48-72 h; max response: stronger effect = lower value. An outline of the steps: as §1
Test [3] relates to HACAT. Description: qHTS assay to identify novel small-molecules to repurpose for Merkel cell carcinoma treatment (AID 1296009). The settings on record: MCC and control cell lines, CellTiter-Glo viability, 72 h; series mostly up to 44.8 µM. The essentials: (§2)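 72 hr, 37 degree celsius; NPC 8-pt / MIPE 11-pt dose response; compound pinned in DMSO; CellTiter-Glo, 10 min RT, luminescence; normalized to no-cell and DMSO controls.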
For orientation: In qHTS, concentration-response curves come from the screen itself.

The next test concerns HEK293T. The test is described as above. The settings on record: MCC and control cell lines, CellTiter-Glo viability, 72 h; at 44.8 µM (top of the series) unless noted. An outline of the steps: as §2
The next test concerns MCC-13. Described as above. The settings on record: MCC and control cell lines, CellTiter-Glo viability, 72 h; series mostly up to 46 µM. The essentials:
as §2

The next test deals with MCC-26. The test is described as above. The settings on record: MCC and control cell lines, CellTiter-Glo viability, 72 h; series mostly up to 46 µM. An outline of the steps:
as §2

For another test, the system named is MKL-2. Described as above. The settings on record: MCC and control cell lines, CellTiter-Glo viability, 72 h; series mostly up to 46 µM. The essentials:
as §2

For test [4], the system named is NIH3T3. The test is described as above. The settings on record: MCC and control cell lines, CellTiter-Glo viability, 72 h; at 44.8 µM (top of the series) unless noted. An outline of the steps:
as §2

In another test the test system is MKL-1. The description is as above. Conditions: MCC and control cell lines, CellTiter-Glo viability, 72 h; series mostly up to 46 µM. An outline of the steps:
as §2

Another test deals with UISO. The test is described as above. The settings on record: MCC and control cell lines, CellTiter-Glo viability, 72 h; series mostly up to 46 µM. An outline of the steps: as §2
% is scaled to controls: 0 for no effect and ±100 for the full control effect; potency is read from the fitted curve at half-maximal effect.
Also: nearly all actives have a fitted effect of over 60% in size.

With `Clc1ccc2ncc(-c3cccc(NC4CNC4)n3)n2c1`, the molecule was classed as inactive in the test on CRL-7250, in the test with HEK293, with HaCat [1], in the test with KB-3-1, in the test with NIH3T3 [2] and with HEK293T. In the test on NIH3T3 [4], the molecule was classed as inactive. Also, the Potency in the test with HEK293 is 18.7 µM (active). The Potency result in the test with HACAT [3], in the test on MCC-13, in the test with MCC-26 and in the test with MKL-2 was “inactive” in each case.
In the case of `CCNC(=O)Nc1ccc2ncc(Nc3ccc(C)cc3)nc2n1`, the max response in the test with CRL-7250 was -2.45%; in the test with HEK293, 1.18% and 1.8%; with HaCat [1], -7.35% and 2.38%; with KB-3-1 it was -0.0839%; in the test on NIH3T3 [2], 4.76% and -10.1%. Besides, the outcome in the test on CRL-7250 and in the test with KB-3-1 was inactive. Also, the Potency entry with MCC-13 is “inactive”.
For `CCCNC(=O)Nc1ccc(Oc2ncnc3cc(OC)c(OC)cc23)cc1Cl`, the max response in the test on CRL-7250 is -26.7% and 2.06%; in the test with HEK293 it was -15.3%; in the test on HaCat [1], 0.131% and 2.87%; in the test with KB-3-1, 4.92%; in the test with NIH3T3 [2] it was -7.41% and 0.662%. The outcome in the test with HEK293 and in the test with HEK293T was inactive. Further, the Potency entry with MCC-13, in the test on MCC-26, in the test on MKL-1, with MKL-2 and in the test with UISO was “inactive” in each case.
In the case of `O=C(CCCCCCC(=O)Nc1ccc([C@H]2O[C@@H](CSc3nc(-c4ccccc4)c(-c4ccccc4)o3)C[C@@H](c3ccc(CO)cc3)O2)cc1)NO`, the Potency in the test on CRL-7250 is 18.7 µM (active); with HEK293 it was 14.8 µM (active) and 18.4 µM (active); with HaCat [1] it was 20.9 µM (active); in the test with KB-3-1 it was 11.8 µM (active); with MCC-26, 23.5 µM (active); with MKL-1 it was 8.33 µM (active). The Potency with MKL-2 was 8.33 µM (active). Moreover, the max response in the test on CRL-7250 was -17.1%; with NIH3T3 [2] it was -17.5%. For the same molecule, the outcome in the test on HaCat [1] was inactive. Moreover, the Potency result in the test on HACAT [3] was “inactive”.
As to `CN(C1CCc2c(c3ccccc3n2CC(=O)O)C1)S(=O)(=O)c1ccc(F)cc1` (stereo unspecified), the max response is 3.48% and -10.1% in the test with CRL-7250; -3% and -8.76% with HEK293; -11.8% and -5.06% in the test on HaCat [1]; 7.37% with KB-3-1. Moreover, the outcome in the test with CRL-7250, in the test with HEK293, in the test on HaCat [1], in the test on KB-3-1, in the test on NIH3T3 [2] and in the test with HEK293T was inactive. The call in the test with NIH3T3 [4] was inactive. Besides, the Potency result with HACAT [3], with MCC-13, in the test with MCC-26, in the test with MKL-1 and in the test on UISO was “inactive” throughout.
For `C1Cc2[nH]nc(-c3nn[nH]n3)c2C1`, the max response was -5.71% and 4.92% in the test on CRL-7250; 2.99% in the test with HEK293; -5.07% in the test with HaCat [1]; 5.58% with KB-3-1. Moreover, the molecule was classed as inactive in the test with HEK293, in the test on HaCat [1], with KB-3-1, with NIH3T3 [2], with HEK293T and in the test on NIH3T3 [4]. The Potency result in the test with HACAT [3], with MCC-13, in the test on MCC-26, in the test on MKL-1, in the test on MKL-2 and in the test on UISO was “inactive” each time.
Take `Cc1c(C)n(Cc2ccc(-c3ccccc3C(=O)O)cc2)c2ccc(C(=O)N[C@@H](C)c3ccc([N+](=O)[O-])cc3)cc12`: the max response in the test with CRL-7250 was 0.704%; in the test on HaCat [1] it was -4.97%; in the test with KB-3-1, 0.427% and 0.798%; in the test with NIH3T3 [2] it was -3.87% and -3.64%. Further, the molecule was classed as inactive in the test with CRL-7250, in the test on HaCat [1] and in the test on HEK293T. The Potency result in the test on HACAT [3], with MCC-13 and with MCC-26 was “inactive” throughout. Besides, the figures for the Potency in the test on MKL-1 and in the test on MKL-2 were 0.372 µM (active) and 0.332 µM (active), respectively.
In the case of `COc1cc(-c2nn(C3CCC(N4CCN(C(C)=O)CC4)CC3)c3ncnc(N)c23)ccc1NC(=O)c1cc2ccccc2n1C` (stereo unspecified), the max response with CRL-7250 is -38.4%; in the test on HEK293 it was -12.7%; in the test on HaCat [1], -22.8%; in the test on KB-3-1 it was -0.49%; in the test on NIH3T3 [2] it was -32.1% and -29.8%. In addition, the Potency in the test on HaCat [1] was 3.66 µM (active); with KB-3-1 it was 20.6 µM (active); in the test on MKL-1, 3.72 µM (active); with UISO, 18.7 µM (active). Moreover, the Potency entry with MKL-2 is “inactive”.
As to `CN(C)CC(C)(C)CNc1nn2c(-c3ccccc3)nnc2cc1C1CCC1`, the max response in the test on CRL-7250 was -13.8%; in the test on HaCat [1], -29.4% and -5.55%; with KB-3-1, 9%; in the test with NIH3T3 [2] it was -0.774%. Further, the result with CRL-7250, with HEK293, with KB-3-1 and in the test on HEK293T was inactive. Moreover, the Potency with HEK293 is 4.18 µM (active); with MKL-1, 0.935 µM (active). Also, the Potency entry in the test with MCC-13 and in the test with MCC-26 was “inactive” throughout.
`CCCCCCCCCC(=O)N[C@@H](Cc1c[nH]c2ccccc12)C(=O)N[C@H](CC(N)=O)C(=O)N[C@@H](CC(=O)O)C(=O)N[C@@H]1C(=O)NCC(=O)N[C@@H](CCCN)C(=O)N[C@@H](CC(=O)O)C(=O)N[C@H](C)C(=O)N[C@@H](CC(=O)O)C(=O)NCC(=O)N[C@H](CO)C(=O)N[C@@H]([C@@H](C)CC(=O)O)C(=O)N[C@@H](CC(=O)c2ccccc2N)C(=O)O[C@@H]1C`: the call in the test on CRL-7250, with HEK293, in the test with HaCat [1], in the test on KB-3-1, in the test on NIH3T3 [2] and with HEK293T was inactive. Also, the result in the test on NIH3T3 [4] was inactive. The max response was 3.78% in the test on HEK293, -26.3% with HaCat [1] and -13.2% in the test with NIH3T3 [2]. Moreover, the Potency result in the test on HACAT [3], with MCC-13, in the test with MCC-26, with MKL-1, in the test on MKL-2 and with UISO was “inactive” each time.
Turning to `O=c1c2ccccc2nc2n1CCc1c-2[nH]c2ccccc12`, the max response in the test with CRL-7250 is 3.31%; in the test on HEK293, -12.5%; in the test on HaCat [1], -7.58%; in the test on KB-3-1, 4.3% and 8.09%; in the test with NIH3T3 [2], 0.849% and 0.542%. Further, the molecule was classed as inactive with HaCat [1]. Moreover, the Potency result with HACAT [3], in the test on MCC-13, in the test with MCC-26, in the test with MKL-1 and in the test on MKL-2 was “inactive” each time.
